Assay outcomes (PubChem BioAssay)
Hits are enriched below; roughly 6.2% of the tested compounds scored in any of these assays.
Cardio protect: cardioprotection against H2O2-induced cell death, primary screen, uHTS, H9c2 cells, ATPLite luminescence. H9c2 cardiomyocytes, H2O2 injury protection, 2 h. 0.63% of 360,000 active. protection from H2O2 cell death, % at 20 µM;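 active = compounds giving at least 50% protection of heart cells from peroxide-induced death in the single-dose screen, raw or plate-pattern-corrected value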;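 also: 0% = DMSO wells with peroxide and 100% = DMSO wells without peroxide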
AI-2 QS mod: Vibrio harveyi AI-2 quorum sensing modulators, primary screen, JMH597 strain, luminescence/OD600 ratio; Vibrio harveyi JMH597 AI-2 luminescence/OD600 ratio, 9 h; hits give low values; strain lacks LuxN and CqsS sensors; 0 = neutral-control median; activity change, % at 7.5 µM; 0.4% of 300,000 active; AID 2094, 2009; in the data active = activity change below about -75%, passing the limit was not always enough;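 also: luminescence divided by OD600 gain over 9 h not by final OD600 alone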
GRIN3A LBD mod: binders of NR3A ligand-binding domain, primary screen, biophysical, differential scanning fluorimetry, uHTS; Tm shift relative to glycine control, % at 25 µM; NR3A LBD differential scanning fluorimetry, Tm shift; 0% = protein alone, 100% = glycine-bound protein; AID 1259313, 2017; Glutamate receptor ionotropic, NMDA 3A (GRIN3A) ligand-binding domain; 2.5% of 340,000 active;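 active = melting temperature shift of at least 10% of the positive control shift, at one fixed dose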
Mot1-301 SUMO: yeast Mot1-301 growth rescue at high temperature, primary screen, SUMOylation pathway inhibitor project, S. cerevisiae, ATP luminescence, 38.5C; S. cerevisiae Mot1-301 growth rescue; percent above DMSO median, 100 means doubled; growth rescue, % at 18.8 µM; 1% of 320,000 active; AID 2716, 2010;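 active = every valid replicate shows activation above 250% relative to neutral control wells; inactive = the rest, any valid replicate at or below 250%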;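 also: OY570 slx delta 5 strain wells were the positive control but not used for scaling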
AHR activator: AHR activators, primary screen, cell-based, luminescence, luciferase reporter, human. AHR-responsive luciferase reporter cells. Aryl hydrocarbon receptor (Homo sapiens), P35869. AID 2796, 2010. 2.5% of 320,000 active. activation, % at 5 µM; in the data active = activation above about 47%;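 also: 0% = vehicle wells and 100% = reference agonist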
NTR1 ag: agonists of human NTR1, primary screen, imaging, U2OS cells, beta-arrestin-GFP, high content; activation, % at 20 µM; AID 493036, 2011; Neurotensin receptor type 1 (Homo sapiens), P30989; 0.17% of 330,000 active; NTR1-U2OS beta-arrestin-GFP spot imaging, agonist mode;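 active = activation at or above 40% of the spot to cytoplasm intensity ratio, with at least 20 cells analyzed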;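 also: 0% = DMSO without peptide and 100% = 100 nM NTR1 peptide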
Target sequence (P30989 whole entry, looked up): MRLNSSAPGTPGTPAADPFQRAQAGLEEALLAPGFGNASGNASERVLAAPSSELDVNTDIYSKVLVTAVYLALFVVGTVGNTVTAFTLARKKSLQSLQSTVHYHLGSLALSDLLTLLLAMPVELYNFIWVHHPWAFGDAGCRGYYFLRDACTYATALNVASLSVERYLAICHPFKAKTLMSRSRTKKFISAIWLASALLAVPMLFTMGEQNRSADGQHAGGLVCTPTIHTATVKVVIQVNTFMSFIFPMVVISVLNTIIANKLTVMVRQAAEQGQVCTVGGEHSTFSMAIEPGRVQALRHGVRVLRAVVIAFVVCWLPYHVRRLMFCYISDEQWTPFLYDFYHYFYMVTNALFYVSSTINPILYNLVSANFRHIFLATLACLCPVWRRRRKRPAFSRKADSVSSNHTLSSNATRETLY
* marks the source's active call; other numbers are inactive results; . = not tested or not shown.

SMILES	Cardio protect	AI-2 QS mod	GRIN3A LBD mod	Mot1-301 SUMO	AHR activator	NTR1 ag
CSc1ccccc1C(=O)NC(C)c1ccc(-n2ccnc2)cc1 (stereo unspecified)	4	7	3	0	67*	0
COC(=O)C1CCN(C(=O)CN2C(=O)NC(CC(C)C)C2=O)CC1 (stereo unspecified)	1	.	0	0	1	1
CCN(C(=O)c1ccco1)C1C2CC3CC(C2)CC1C3 (stereo unspecified)	-4	20	-1	363	-1	1
COc1ccc(N(CCN2C(=O)c3ccccc3C2=O)C(=O)c2cccc([N+](=O)[O-])c2)cc1	19	16	2	-5	2	2
COc1cccc2sc3cc(NCc4ccc5c(c4)OCO5)ccc3c(=O)c12	2	.	-3	18	76*	9
CN(C)c1cc(N/N=C\c2ccccc2)nc(N(C)C)n1	-11	-25	-3	-8	54*	6
O=C(N/N=C/c1ccc(F)cc1)c1cccc(NC(=O)c2ccc(F)cc2)c1	14	21	33*	-8	60*	3
CCOC(=O)CCc1c(C)nc2cc(-c3ccc(Cl)cc3)[nH]n2c1=O	-1	-2	-2	-6	13	-6
O=C(Cc1ccc(Cl)cc1)NNC(=S)NC(=O)c1cccnc1	17	-88*	1	-12	5	-1
CN(CC(O)COc1ccc2ccccc2c1)C1CCCCC1 (stereo unspecified)	3	11	0	-9	2	0
CCc1c(C)sc(NC(=S)Nc2cccnc2)c1C(=O)OC	-4	26	3	-12	76*	1
COc1c(C)cc(S(=O)(=O)NCc2ccco2)c(C)c1C	3	17	0	-13	-6	0
CC(C)(C)C(=O)Nc1ccc(S(=O)(=O)c2ccc(NC(=O)C(C)(C)C)cc2)cc1	-1	10	-2	320*	-3	-1
CC(C)NC(=O)COC(=O)Cn1[nH]c(=O)c2ccccc2c1=O	80*	-10	-1	4	7	-1
Nc1nonc1-n1nnc(C(=O)N/N=C/c2ccccc2Cl)c1CSc1ccccc1	-4	26	30*	-10	2	10
OCCN1CCN(c2cc(-c3ccc4ccccc4c3)nc3ccnn23)CC1	9	.	.	.	.	.
O=C(COC(=O)c1cc(S(=O)(=O)N2CCOCC2)ccc1F)Nc1ccccc1C(F)(F)F	-4	.	.	.	.	.
C=CCNc1oc(-c2cccc(F)c2)nc1C#N	19	.	0	.	3	8
O=C(Nc1ccc([N+](=O)[O-])cc1)N1CCc2ccccc2C1	-6	10	-2	9	2	0
COc1ccc(C2CC(c3cccs3)n3nc(N)nc3N2)cc1 (stereo unspecified)	62*	29	-4	-14	3	2
COc1cc(/C=N/NC(=O)c2cccc(S(=O)(=O)N3CCCC3)c2)cc(OC)c1O	5	23	7	0	3	0
O=C(Nc1nnc(C2CC2)s1)c1cc([N+](=O)[O-])ccc1N1CCCCC1	11	32	0	67	49*	0
O=C(NCCN1CCOCC1)c1cnn2c(-c3ccccc3)cc(-c3ccccc3)nc12	79*	-11	-15	33	11	5
O=C(CC1Sc2ccccc2NC1=O)NNc1ccc(F)cc1 (stereo unspecified)	1	.	-2	.	.	.
O=C1c2ccccc2C(=O)c2c1ccc(C(=O)N1CCCCC1)c2NCCO	-16	3	12*	-3	1	-1
SMILES	Cardio protect	AI-2 QS mod	GRIN3A LBD mod	Mot1-301 SUMO	AHR activator	NTR1 ag
Brc1ccc(-c2cnc(-c3cccs3)o2)cc1	-7	-8	8	102	66*	8
CCOC(=O)CC1C(=O)NCCN1S(=O)(=O)c1ccc(NC(C)=O)cc1 (stereo unspecified)	-2	19	2	-8	-2	2
O=C(c1ccc(N2CN(C(=O)c3ccco3)c3nc4ccccc4nc32)cc1)N1CCOCC1	72*	26	-3	-19	-1	-1
COc1cc(Cl)c(C)cc1NC(=O)c1ccccc1NC(=O)CN1CCN(c2ccccn2)CC1	23	.	-9	.	.	.
N#CC1=C(N)SC(N)=C(C#N)C1c1cccc(Oc2ccccc2)c1	-12	18	9	-20	1	0
N#C/C(=C\Nc1ccc2cn[nH]c2c1)c1nc(-c2ccc(Cl)cc2)cs1	-1	34	3	17	52*	4
CCC(C)[C@H](NS(=O)(=O)c1ccc(C)cc1)C(=O)N1CCC(C(=O)N[C@@H](Cc2ccccc2)C(=O)O)CC1 (stereo partly specified)	-6	8	13*	-4	3	1
O=C(c1ccc2c(c1)OCO2)C1CCCN(Cc2cccn2-c2cccnc2)C1 (stereo unspecified)	-14	15	-1	4	49*	0
Fc1ccc2nc(Nc3ccccc3)sc2c1	-25	-5	19*	.	26	1
O=C(Nc1sc2c(c1C(=O)O)CCCC2)c1ccc(F)cc1	-4	27	-3	6	.	1
COc1ccccc1NC(=O)Nc1ccc(F)c(F)c1	-5	11	23*	3	12	0
Cc1nc(-c2ccc3c(c2)OCO3)cs1	-1	0	2	-15	9	0
O=C(O)c1cc(NC(=O)c2ccc3c(c2)C(=O)N(Cc2cccnc2)C3=O)cc(C(=O)O)c1	-2	18	0	165	1	1
CCOc1cccc(-c2nnc3sc(-c4ccco4)nn23)c1	-1	1	0	132	-10	3
O=C(Nc1ccc2c(c1)OCO2)C1Cc2c(-c3ccccc3Oc3ccccc3)ccnc2O1 (stereo unspecified)	-18	.	.	.	.	.
COc1ccccc1NC(=O)CC1C(=O)NCCN1C(=O)Nc1ccc(Cl)c(Cl)c1 (stereo unspecified)	4	38	12*	-22	-4	-2
COc1ccc(OC2(C)CCN(Cc3ccc(-c4ccccc4)o3)C2)cc1 (stereo unspecified)	-9	.	.	.	.	.
CC1NC(=O)c2cc3ccccc3cc2-n2c1nc1ccccc1c2=O (stereo unspecified)	11	.	.	.	.	.
CCOc1ccccc1C(=O)NN1C(=O)C2CCCCC2C1=O (stereo unspecified)	3	2	23*	-11	22	1
O=C(O)C1CCN(C(=O)c2cccc3ccccc23)CC1	2	16	-1	-15	-3	-1
